About 83,000 compounds went through this panel and 20% of them were active in at least one assay; those are over-represented in the sample as a whole.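 Step 1: grow cells in 96-well plates. Step 2: add test compound at a single concentration. Step 3: incubate 48 h. Step 4: record percent growth.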 Unmarked numbers belong to inactive results. Calls of active or inactive are those of the source. Rule for the calls: active = growth percent below 10; inactive = the rest.

Assay in all cases: NCI-60 one-dose screen, 48 h (100 = growth as untreated, 0 = no growth, -100 = all killed)
What all share (conditions): 10 µM unless noted

Assay [1] has as its system NCI-H23 lung.
Assay [2] relates to NCI-H226 lung.
The test system of assay [3] is NCI-H322M lung.
Assay [4] concerns HOP-62 NSCLC.
The test system of assay [5] is NCI-H460 lung.
The subject of assay [6] is HOP-92 NSCLC.
For assay [7], the system named is NCI-H522 lung.
The subject of assay [8] is A549/ATCC NSCLC.
Assay [9] has as its system 786-0 renal.
Assay [10] has as its system COLO 205 colon.

With `O=C(c1ccc(OCCN2CCOCC2)cc1)C1[C@H](c2ccc(Cl)cc2)[C@@H](c2ccccc2)NC12C(=O)Nc1ccc(Cl)cc12` (stereo not given in full), the growth in assay [1] is 37.9%; in assay [2], 48.3%; in assay [3], 55.6%; in assay [4], 67.7%; in [5] it was 10.1%; in assay [6], -11.8% (active). Also, the growth is 16.3% in assay [7], 22.9% in [8], 16.6% in assay [9] and -20.1% (active) in assay [10].
On to `CCCCSc1nc(NCCc2c[nH]c3ccccc23)c(C#N)c(-c2ccc(OC)cc2)n1`, for which the growth in assay [1] was 48.3%; in assay [2], 60.9%; in assay [3], 87.4%; in [4], 57%; in [5] it was 33.4%; in [6], 47.3%. Moreover, the growth in [7] was 57.7%; in assay [8] it was 61.3%; in assay [9], 54.8%; in assay [10] it was 74.6%.
As for `CC(=O)NNc1ccc2nnc(-c3ccccc3)n2n1`, the growth in assay [1] was 96.6%; in [2], 105%; in assay [3], 102%; in [4], 116%; in assay [5], 106%; in assay [6], 109%. Further, the growth in assay [7] is 109%; in [8] it was 102%; in assay [9], 104%; in [10], 104%.
For the compound `CN1CCN(/C(=N\c2sc(-c3ccccc3)nc2-c2ccccc2)c2ccccc2)CC1`, the growth in assay [1] is 104%; in [2], 96.4%; in assay [3] it was 82.8%; in assay [4], 97.1%; in [5], 42.6%; in [6], 80.2%. The growth was 87.3% in [7], 76.9% in assay [8], 78.7% in assay [9] and 42% in assay [10].
`C=C1CCC2C3(C)COC(c4ccc(F)cc4)OC3CCC2(C)C1C/C=C1/C(=O)OCC1O` (stereo not given): the growth is -40.3% (active) in assay [1]; -8.14% (active) in [2]; 27% in assay [3]; -3.79% (active) in [4]; -39% (active) in assay [5]; -43.7% (active) in assay [6]. In addition, the growth in assay [7] was -80.7% (active); in assay [8], 9.65% (active); in assay [9], -89.2% (active); in [10], -50.6% (active).
As for `Cc1ccc([C@H]2C(C(=O)c3ccc(Cl)cc3)C3(N[C@@H]2c2ccccc2)C(=O)Nc2ccc(Cl)cc23)cc1` (stereo not given in full), the growth in assay [1] was 52.8%; in assay [2] it was 61.4%; in assay [3] it was 67.4%; in assay [4], 65.1%; in assay [5], 39.7%; in [6] it was 16.6%. Further, the growth in [7] is 43.9%; in [8], 33.2%; in assay [9], 39.1%; in [10], 44.5%.
For `COc1ccc(N2N=C(c3ccc4c(c3)OCO4)CC2c2cccc(NC(=O)CCNS(=O)(=O)c3ccc(Cl)cc3)c2)cc1` (stereo not given), the growth in assay [1] is 32.6%; in assay [2] it was 30.8%; in assay [3], 51.8%; in assay [4], 50.2%; in [5], 22.3%; in [6], 32%. The growth is -80.7% (active) in [7], 33.4% in assay [8], 43% in [9] and 29.2% in assay [10].
Turning to `C=C1CCC2C3(C)COC(c4cccc(F)c4)OC3CCC2(C)C1C/C=C1/C(=O)OCC1O` (stereo not given), the growth in assay [1] was -37.6% (active); in assay [2], 30.7%; in assay [3], 53.3%; in assay [4], 22.6%; in assay [5] it was 8.73% (active); in assay [6], -6.12% (active). Further, the growth in assay [7] was -76.1% (active); in [8] it was 23.3%; in assay [9], -84.8% (active); in [10], -51.5% (active).
Take `CCOC(=O)C1=C(N)N(c2ccccc2)C2=C(C(=O)CC(C)(C)C2)C1c1ccc(Cl)cc1Cl` (stereo not given): the growth in [1] is 34.5%; in assay [2] it was 24.4%; in assay [3], 56.8%; in [4], 50.5%; in assay [5] it was 18.3%; in assay [6] it was -0.322% (active). For the same compound, the growth was 35.3% in assay [7], 26.9% in [8], 34.3% in assay [9] and 9.03% (active) in assay [10].
With `COc1cc2c(c(OC)c1OC)C(=O)CC(c1cccc(NC(=O)c3cc(N)ccc3Cl)c1)O2` (stereo not given), the growth is 71.9% in assay [1]; 54.3% in assay [2]; 89% in [3]; 77.3% in assay [4]; 67.2% in assay [5]; 69.5% in [6]. Moreover, the growth in [7] was 8.06% (active); in assay [8], 71.5%; in [9], 84.7%; in [10], 86.2%.
As to `N/N=C(\N)c1c(N)nc(=S)[nH]c1-c1ccc(Cl)cc1Cl`, the growth was 103% in [1]; 106% in assay [2]; 106% in [3]; 92.5% in assay [4]; 116% in [5]; 76.2% in [6]. Further, the growth is 95.3% in assay [7], 104% in assay [8], 101% in assay [9] and 120% in [10].
On to `C[C@H]1CN(C(=O)c2ccc3c(NNC(=O)c4ccncn4)nc4cc(F)c(F)cc4n23)CCN1`, for which the growth in assay [1] was 37.5%; in assay [2], 6.31% (active); in [3] it was 32.2%; in assay [4] it was 18.7%; in assay [5] it was 6.66% (active); in assay [6], 65.4%. The growth was 67.9% in assay [7], 19.4% in assay [8], -14.4% (active) in [9] and 9.98% (active) in assay [10].
Regarding `CN(C)c1nc(NCCNS(=O)(=O)c2ccc(C3=Nc4c(N)nc(N)nc4NC(c4ccc(C(F)(F)F)cc4)C3)cc2)nc(Nc2ccc(F)cc2)n1` (stereo not given), the growth in assay [1] is 31.5%; in [2] it was 24.3%; in assay [3] it was 46.7%; in assay [4] it was 56.1%; in assay [5], -7.38% (active); in [7] it was 5.71% (active). Moreover, the growth in [8] is 45.8%; in [9], -35.4% (active); in assay [10], -83.5% (active).
For the compound `Cc1cc2nc3c4ccccc4n(CCNCCN(C)C)c3nc2cc1C`, the growth in assay [1] was 31.2%; in assay [2] it was 53.3%; in [3] it was 36.3%; in [4], 45.3%; in assay [5] it was 5.46% (active); in assay [6], 10.5%. For the same compound, the growth in assay [7] is 17.7%; in assay [8], 20.4%; in [9], 20.4%; in assay [10], -71.5% (active).
As for `CC(=O)c1cccc(NC(=O)CCC(=O)NS(=O)(=O)c2ccc(C)cc2)c1`, the growth was 108% in [1]; 108% in assay [2]; 109% in assay [3]; 98.6% in assay [4]; 120% in [5]; 102% in [7]. In addition, the growth in assay [8] is 100%; in assay [9], 105%; in [10], 113%.
On to `COc1ccc([C@H](C)Nc2nc(Cl)nc3ccccc23)cc1`, for which the growth in assay [1] was 23.2%; in [2], 58.9%; in assay [3], 86%; in assay [4], 43.6%; in assay [5], 60.8%; in [6] it was 46.1%. Also, the growth was -0.556% (active) in assay [7], 70.2% in assay [8], 84.8% in [9] and 90.3% in [10].
With `CCN1C(=O)N(CC)C2NNC(Sc3c(C(=O)O)c4ccccc4n(C4CCCC4)c3=O)=NC21` (stereo not given), the growth is 36.8% in [1]; 42% in [2]; 67.3% in assay [3]; 44.1% in [4]; 4.22% (active) in [5]; 73.4% in assay [6]. The growth in assay [7] was -23.1% (active); in assay [8] it was 28.2%; in [9], 22.9%; in [10], -31.1% (active).
As for `COc1ccc2[nH]cc(-c3nnc(N)nc3-c3c[nH]c4ncc(Br)cc34)c2c1`, the growth in [1] is 92.2%; in assay [2], 73.1%; in assay [3], 81.3%; in [4], 75.8%; in assay [5], 80.1%; in assay [6], 106%. Also, the growth in assay [7] is 84.2%; in assay [8], 98.2%; in [9] it was 74.8%; in assay [10], 132%.
For `COc1ccc2[nH]c(=O)c(CSc3nccc(-c4ccc(OC)c(OC)c4)n3)cc2c1`, the growth was 35.4% in assay [1]; -13.2% (active) in assay [2]; 40.6% in assay [3]; 0.29% (active) in assay [4]; 18.1% in assay [5]; -17.4% (active) in assay [7]. In addition, the growth in [8] is 18.3%; in assay [9], 30.4%; in assay [10], 36.5%.
`CCCCCCn1c(O)c(N=Nc2nc(-c3cc4ccccc4oc3=O)cs2)c2ccccc21`: the growth in [1] is -20.9% (active); in assay [2], 67.8%; in assay [3], 53.1%; in assay [4], 39.9%; in assay [5], 5.99% (active); in [7] it was -21.8% (active). Moreover, the growth was -16.6% (active) in assay [8], -64.8% (active) in assay [9] and 4.61% (active) in [10].
As to `Cc1ccc(C(SCCNCc2cc(N(C)C)ccn2)(c2ccccc2)c2ccccc2)cc1`, the growth in [1] is -35.8% (active); in assay [2], -6.05% (active); in assay [3] it was 23.1%; in [4] it was -1.31% (active); in assay [5], -26.6% (active); in [6] it was -25.4% (active). Also, the growth in [7] was -78.8% (active); in [8], -3.31% (active); in assay [9] it was -76.6% (active); in assay [10], -71.6% (active).
As to `O=C(COc1ccc2c(c1)CCCC(=O)N2)NCc1ccccc1`, the growth was 94.5% in assay [1]; 93.9% in assay [2]; 112% in [3]; 92.5% in assay [4]; 104% in [5]; 89.1% in [7]. The figures for the growth in assay [8], in assay [9] and in assay [10] were 103%, 101% and 106%, respectively.
